Experimental data as given in PubChem BioAssay AID1259343 (VanderVen Lab, College of Veterinary Medicine, Cornell …, 2017).
The campaign covered roughly 6,200 compounds. About 2,900 (47%) were called active. Rule as the data show it: active = inhibition above about 50%; inactive = the rest. So high a share suggests a set chosen from earlier hits. The list shows a part of the results.

Experiment: Mycobacterium tuberculosis growth inhibition, primary screen (AID 1259343)
Conditions: inhibition: at 10 µM, active compounds read high; outcome: 10 uM
With `Cc1ccc(F)c(OCc2nc(Cc3ccccc3F)no2)c1F` the inhibition was 81.3% (active). In the case of `CC(Oc1ccc(F)cc1)c1n[nH]c(=S)o1` (configuration not stated), the inhibition is reported as -17.5% (inactive). For `Cn1c(=NN=CC(Cl)=Cc2ccccc2)sc2ccccc21`, the inhibition was 88.7% (active). With `Cc1ccc(Cn2ncc3cc(Br)cnc32)cc1` the inhibition was 97% (active). With `O=C(OCc1cc(-c2ccc(F)cc2F)on1)C1CC1` the inhibition was 38.6% (inactive). With `CC1(C)CC(=O)C(C(=O)Nc2sc3ccccc3c2Cl)C(=O)C1` the inhibition was 98.3% (active). For `O=c1[nH]c2sc3c(c2c2ncnn12)CCCC3`, the inhibition was -17.8% (inactive). For `CCOCCSc1nnc(C)c2cnn(-c3ccc(C)c(C)c3)c12`, the inhibition was 51.4% (active). In the case of `Brc1ccc(Oc2nnc(-c3ccccc3)s2)cc1`, the inhibition is reported as 43.2% (inactive). With `O=S(=O)(Nc1cccc(F)c1)c1cc(Br)ccc1Br` the inhibition was 29.6% (inactive). For `CCCc1cc(=O)[nH]c(-n2nc(C)cc2NC(=O)CCc2ccc(OC)cc2)n1`, the inhibition was 101% (active). For `Cc1cn2nc(Sc3ccc4c(c3)OCCCO4)sc2n1`, the inhibition was 33.4% (inactive). With `CCCNC(=O)COc1c(Cl)cc(Cl)c2ccc(C)nc12` the inhibition was 72.1% (active). For `Cc1cc(NS(=O)(=O)c2cc(Cl)ccc2Cl)no1`, the inhibition was 43.7% (inactive). With `CCCc1cc(=O)[nH]c(-n2nc(C)cc2NC(=O)c2cc(OCC)c(OCC)c(OCC)c2)n1` the inhibition was 100% (active). With `COC(=O)C1CCC2C3CC=C4CC(O)CCC4(C)C3CCC12C` (configuration not stated) the inhibition was 79.9% (active). With `CCOC(=O)NC(n1ccnc1)C(F)(F)C(F)(F)C(F)(F)C(F)F` (configuration not stated) the inhibition was 15.8% (inactive). With `COc1ccnc(CS(=O)c2nc3ccc(OC(F)F)cc3[nH]2)c1OC` (configuration not stated) the inhibition was 100% (active). In the case of `O=C(CSCCO)Nc1ccc(Cl)c(Br)c1`, the inhibition is reported as 93.2% (active). For `Clc1cccc(OCOCOc2cccc(Cl)c2)c1`, the inhibition was 1.77% (inactive). For `CCCc1cc(=O)[nH]c(-n2nc(C)cc2NC(=O)c2ccc3ccccc3c2)n1`, the inhibition was 102% (active). With `CC1CC1C(=O)Nc1ccc(-n2nccc2C(F)(F)F)cc1` (configuration not stated) the inhibition was 40% (inactive). With `N#CCc1ccc(Oc2ccc(C(=O)O)cc2)cc1` the inhibition was 34.3% (inactive). For `O=C(Nc1cccc(-c2cccc(F)c2)c1)C1CCN(Cc2cccs2)CC1`, the inhibition was 36.5% (inactive). With `COc1ccc(/C=N\n2c(-c3ccc(Cl)cc3)csc2=N)cc1` the inhibition was 38.1% (inactive). For `C(=NNc1ccc2ccccc2n1)c1ccccn1`, the inhibition was -19.7% (inactive). With `CC(C)Oc1ncc(C(=O)N2CCc3ccc(O)cc3C2)cc1Cl` the inhibition was 33.5% (inactive). For `CN(C)C(=O)CSc1ncnc2sc3c(c12)CCCC3`, the inhibition was 85.3% (active). For `Cc1cc2nn(-c3ccc(C(C)C)cc3)nc2cc1N`, the inhibition was 14.7% (inactive). In the case of `OCCN(C=NC1=NN(c2cccc(C(F)(F)F)c2)CC1)CCO`, the inhibition is reported as 83.2% (active). In the case of `Fc1cccc(NCCc2ccc(-n3cccn3)cc2)n1`, the inhibition is reported as 67.5% (active). With `Cc1ccc2ncn(Cc3nc(-c4ccc(C)c(F)c4)no3)c(=O)c2c1` the inhibition was -6.02% (inactive). With `O=S(=O)(NCc1ccc(Cl)cc1)N1CCCCCC1` the inhibition was 10.6% (inactive). In the case of `Cc1ccc(C2=CCN(C(=O)CNC(=O)C3CCCCC3)CC2)cc1`, the inhibition is reported as 93.1% (active). With `Cc1ccc(Sc2ccc(NC(=O)C3=COCCO3)cc2)cc1C` the inhibition was 33.3% (inactive). For `O=C(NCC12CC3CC(CC(C3)C1)C2)c1ccccc1`, the inhibition was 25.9% (inactive). In the case of `CC(C)(C)OC(=O)NNC(=O)C=Cc1ccco1`, the inhibition is reported as -8.19% (inactive). With `COc1ccc(CC(N)c2csc(Nc3cc(Oc4ccccc4)ncn3)n2)cc1` (configuration not stated) the inhibition was 56.6% (active). With `CCc1ccc(-c2nc(SC3CCCCC3=O)n[nH]2)cc1` (configuration not stated) the inhibition was 57.1% (active). With `CCc1ccc(NC(=O)COc2ccc(Br)cn2)cc1` the inhibition was -1.65% (inactive). In the case of `CC(C)(C)NC(=O)[C@H]1CC[C@H]2[C@@H]3CC[C@H]4NC(=O)C=C[C@]4(C)[C@H]3CC[C@]12C`, the inhibition is reported as 86.4% (active). In the case of `CC(C)(CNC(=O)CCc1ccco1)c1ccc(Br)cc1`, the inhibition is reported as 11.2% (inactive). For `C=C(C)CN=c1scc(C)n1N=Cc1sccc1C`, the inhibition was 21.6% (inactive). With `O=C(C1COc2ccccc2O1)N1CCc2onc(-c3cccc(F)c3)c2C1` (configuration not stated) the inhibition was 10.6% (inactive). With `Cc1[nH]n(-c2cccc(Cl)c2)c(=O)c1C=NCCc1ccccc1` the inhibition was 72.9% (active). In the case of `O=S(=O)(c1ccc(F)cc1)N1CCCC(OCc2cc(F)cc(F)c2)C1` (configuration not stated), the inhibition is reported as 2.58% (inactive). In the case of `CCOC(=O)N1CCN(S(=O)(=O)CCCOc2ccc3c(c2)OCO3)CC1`, the inhibition is reported as 32.5% (inactive). For `CC(NC(=O)c1cc(Br)ccc1O)c1ccccc1` (configuration not stated), the inhibition was 17.3% (inactive). With `O=C1NC(c2sc3ccccc3c2Cl)Nc2ccccc21` (configuration not stated) the inhibition was 28.9% (inactive). For `c1ccc2c(c1)CN1CCCC1=N2`, the inhibition was 101% (active). In the case of `O=C(Cc1ccc(C(F)(F)F)cc1)Nc1ncccc1O`, the inhibition is reported as 82.2% (active). In the case of `C=C(C)COc1ccc2c(=O)c(-c3ccccc3)c(C)oc2c1`, the inhibition is reported as 51.9% (active). With `COc1ccc(Nc2c([N+](=O)[O-])ccc3c2=NC2(CCCCC2)N=3)cc1` the inhibition was 47.2% (inactive). In the case of `CC(c1ccc(F)cc1)N(C)C(=O)CN1CC(O)CC1c1cc(F)ccc1F` (configuration not stated), the inhibition is reported as 84% (active). In the case of `O=C(COc1ccccc1)N1CCc2ccc(O)cc2C1`, the inhibition is reported as 68.5% (active). With `S=c1sc2c(Cl)ncnc2n1-c1ccccc1` the inhibition was 60.9% (active). With `O=C(Nc1ccccc1)Nc1ccc(Cl)c(Cl)c1` the inhibition was 95.9% (active). For `CN(CCOc1ccc(F)cc1)Cc1nc2cc(Cl)ccc2c(=O)[nH]1`, the inhibition was -0.34% (inactive). In the case of `CCc1ccc(CNc2ccc(CNc3ncn[nH]3)cc2)cc1`, the inhibition is reported as 91.1% (active). With `COc1cccc(-c2cnnc(NCCc3ccccc3F)n2)c1` the inhibition was 19.2% (inactive). For `Cc1ccc(NC(=O)c2ncoc2C(C)C)cc1Br`, the inhibition was 40.1% (inactive). For `COc1cccc(COc2coc(CN3CCCN(S(=O)(=O)c4ccc(OC(F)(F)F)cc4)CC3)cc2=O)c1`, the inhibition was 10.6% (inactive).
